We go through eight molecules from PubChem BioAssay.

Assay [1] deals with Wnt5a (protein binding on small-molecule microarray). Description: small molecules binding Wnt5a protein – biophysical, small-molecule microarray, 635/667 nm fluorescence, primary screen (AID 1142).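 Further: fluorescence read at 667 nm with signal to noise per printed feature.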 As to conditions: 635 nm fluorescence, higher = more signal.
A short description of assay [2]: ATP-based viability of Huh7 replicon cells – cell-based, CellTiter-Glo luminescence, basal, 48 h, cytotoxicity control for HCV replication inhibitor project, primary screen (AID 1143).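 Further: Huh7 hepatoma cells carrying a hepatitis C replication reporter with no stimulus; test concentration not given here.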 As to conditions: higher = more signal, called active from +8 up or from −8 down.
The nature of assay [3]: Pseudomonas biofilm growth suppression – PAO1 strain, BacTiter-Glo luminescence, LB-PBS, primary screen (AID 1144). Conditions: P. aeruginosa PAO1 biofilm, 12 h, higher = more signal.
Assay [4] in a line: basal CRE-LacZ reporter activity in PC12 – cell-based, unstimulated, primary screen (AID 1145). As to conditions: no forskolin, luminescence, 4.5 h, higher = more signal, called active from +8 up or from −8 down.
A short description of assay [5]: forskolin-driven CRE-LacZ activity in PC12 – cell-based, CRE-LacZ reporter, forskolin-stimulated, primary screen (AID 1146).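 Further: PC12 cells with 6xCRE LacZ reporter stimulated by forskolin 10 µM; beta-galactosidase reporter signal reflecting CREB driven transcription.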 As to conditions: luminescence, 4.5 h, higher = more signal, called active from +8 up or from −8 down.
Assay [6] concerns the target Streptavidin (Streptomyces avidinii) (UniProt P22629). Description: compounds binding control protein streptavidin – biophysical, small-molecule microarray, 635/667 nm fluorescence, artefact control for SMM compound annotation, primary screen (AID 1147).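 Further: signal reflects streptavidin binding to arrayed compounds as a control protein.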 Conditions: higher = more signal.
Assay [7] is described as follows: probe aInhba binding on compound microarray – biochemical, small-molecule microarray, 635/667 nm fluorescence, primary screen (AID 1148).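 Further: score merges 667nm spot fluorescence with signal-to-noise for antibody binding to printed compounds.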 Conditions: higher = more signal.
In assay [8] the target is Torsin-1A (Homo sapiens) (UniProt O14656). Description: TOR1A wild-type binding on microarray – cell lysate, small-molecule microarray, lysate, 635/667 nm, primary screen (AID 1149). As to conditions: COS7 hTOR1A-WT lysate, 635 nm fluorescence, higher = more signal.
Assay [9] has the same target. Description: torsin A mutant lysate binding on microarrays – cell lysate, small-molecule microarray, COS7 lysate, 635/667 nm fluorescence, primary screen (AID 1150).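 Further: score pools 667 nm emission and signal to noise measuring lysate protein binding.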 Conditions: COS7 hTOR1A mutant lysate, 635 nm fluorescence, higher = more signal.
The test system of assay [10] is Sonic hedgehog protein (Shh). Description: Sonic hedgehog microarray binding compounds – biochemical, small-molecule microarray, 635/667 nm fluorescence, primary screen (AID 1151).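 Further: Shh protein binding to compounds spotted on small-molecule microarray slides; score combines spot fluorescence intensity with signal-to-noise across triplicate slides.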 Conditions: 635 nm fluorescence, higher = more signal.
The nature of assay [11]: optical density shifts of acrAB sulA E. coli – strain DRC41, OD650, 48 h, E. coli filamentation inducer project, primary screen (AID 1152).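 Further: E. coli MC1000 strain DRC41 lacking acrAB efflux pump and sulA.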 As to conditions: higher = more signal, called active from +8 up or from −8 down.
Assay [12] is described as follows: probe aLefty1 binding on compound microarray – biochemical, small-molecule microarray, 635/667 nm fluorescence, primary screen (AID 1153).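 Further: score merges spot fluorescence with signal-to-noise ratio from the scanned slide images.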 Conditions: higher = more signal.
The nature of assay [13]: plasmodial surface anion channel blockers, osmotic lysis – cell-based, P. falciparum Indochina, OD700, 1 h, primary screen (AID 1154). Conditions: P. falciparum Indochina infected RBC osmotic lysis, higher = more signal, called active from +8 up or from −8 down.
Assay [14] in a line: plasmodial surface anion channel blockers, osmotic lysis – cell-based, P. falciparum Indochina, OD700, 2 h, primary screen (AID 1155).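 Further: lysis reports solute entry through the parasite surface anion channel PSAC.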 Conditions: P. falciparum Indochina infected erythrocytes, higher = more signal, called active from +8 up or from −8 down.
Assay [15] can be described thus: changes in parasitized red cell lysis, either direction – P. falciparum Indochina, OD700, 3 h, PSAC antagonist project, primary screen (AID 1156). Conditions: P. falciparum-infected erythrocytes, osmotic lysis, higher = more signal, called active from +8 up or from −8 down.
Assay [16] is described as follows: plasmodial surface anion channel blockers, osmotic lysis – cell-based, P. falciparum Indochina, OD700, 18 h, primary screen (AID 1157). As to conditions: P. falciparum Indochina infected erythrocytes, osmotic lysis OD700, 18 h; higher = more signal, called active from +8 up or from −8 down.
The nature of assay [17]: S6 kinase pathway phospho-S6 level changes – cell-based, A549, cytoblot, luminescence, serum-stimulated, primary screen (AID 1158).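 Further: serum-stimulated A549 lung adenocarcinoma cells; signal is phosphorylated S6 detected by cytoblot immunostaining with HRP secondary.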 Conditions: 5 h, higher = more signal.
Assay [18] addresses NADPH oxidase 2 (Homo sapiens) (UniProt P04839). Description: compounds shifting NOX2 Amplex Red fluorescence – cell-based, HEK293-NOX2, PMA-stimulated, NOX inhibitor project, primary screen (AID 1159). Further: test concentration not given here. Conditions: 45 min, higher = more signal, called active from +8 up or from −8 down.
Assay [19] addresses NADPH oxidase 4 (Homo sapiens) (UniProt Q9NPH5). Description: compounds shifting NOX4 Amplex Red fluorescence – cell-based, HEK293-NOX4, tetracycline-induced, NOX inhibitor project, primary screen (AID 1160). Conditions: HEK293-NOX4, Amplex Red H2O2 fluorescence, 45 min; higher = more signal, called active from +8 up or from −8 down.
For assay [20], the target named is NADPH oxidase 5 (Homo sapiens) (UniProt Q96PH1). The experiment in a line: compounds shifting NOX5 Amplex Red fluorescence – cell-based, HEK293-NOX5, NOX inhibitor project, primary screen (AID 1161). Conditions: HEK293-NOX5, ionomycin, 45 min, higher = more signal.

The source made the active and inactive calls. Unless noted, how the calls were made is not given here.

Torsin-1A (Homo sapiens), sequence (O14656 whole entry, looked up): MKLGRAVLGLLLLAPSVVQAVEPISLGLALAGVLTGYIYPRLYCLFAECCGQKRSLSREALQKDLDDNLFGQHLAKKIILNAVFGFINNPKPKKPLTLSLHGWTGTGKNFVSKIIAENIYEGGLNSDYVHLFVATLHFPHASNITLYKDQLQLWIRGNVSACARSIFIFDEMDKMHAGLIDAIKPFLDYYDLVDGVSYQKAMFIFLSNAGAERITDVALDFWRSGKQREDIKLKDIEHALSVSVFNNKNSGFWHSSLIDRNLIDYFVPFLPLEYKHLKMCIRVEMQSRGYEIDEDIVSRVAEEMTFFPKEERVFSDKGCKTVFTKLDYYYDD
Streptavidin (Streptomyces avidinii), sequence (P22629 whole entry, looked up): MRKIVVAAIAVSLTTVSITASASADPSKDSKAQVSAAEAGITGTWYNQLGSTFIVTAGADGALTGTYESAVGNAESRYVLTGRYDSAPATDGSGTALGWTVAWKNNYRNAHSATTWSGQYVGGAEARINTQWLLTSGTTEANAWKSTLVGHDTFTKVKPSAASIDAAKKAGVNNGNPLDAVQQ
NADPH oxidase 5 (Homo sapiens), sequence (Q96PH1 whole entry, looked up): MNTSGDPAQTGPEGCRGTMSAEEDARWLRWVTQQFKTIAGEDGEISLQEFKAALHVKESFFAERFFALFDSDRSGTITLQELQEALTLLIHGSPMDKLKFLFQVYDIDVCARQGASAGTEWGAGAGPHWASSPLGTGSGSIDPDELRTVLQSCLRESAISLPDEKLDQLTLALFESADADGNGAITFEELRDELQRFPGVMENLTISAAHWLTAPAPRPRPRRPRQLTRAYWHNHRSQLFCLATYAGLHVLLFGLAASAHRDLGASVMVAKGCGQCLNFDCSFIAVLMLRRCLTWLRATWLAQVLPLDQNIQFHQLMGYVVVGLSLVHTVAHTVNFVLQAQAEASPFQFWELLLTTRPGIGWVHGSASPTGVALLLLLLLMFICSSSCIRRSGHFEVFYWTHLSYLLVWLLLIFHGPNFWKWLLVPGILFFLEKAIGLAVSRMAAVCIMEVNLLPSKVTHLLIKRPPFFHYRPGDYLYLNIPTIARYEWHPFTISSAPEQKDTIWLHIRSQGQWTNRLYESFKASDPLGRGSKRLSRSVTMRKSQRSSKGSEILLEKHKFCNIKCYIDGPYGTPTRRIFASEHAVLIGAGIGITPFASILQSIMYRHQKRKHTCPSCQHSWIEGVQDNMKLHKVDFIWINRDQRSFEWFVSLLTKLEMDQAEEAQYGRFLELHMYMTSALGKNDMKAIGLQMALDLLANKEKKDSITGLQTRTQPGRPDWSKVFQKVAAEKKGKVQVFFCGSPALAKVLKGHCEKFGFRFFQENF
NADPH oxidase 4 (Homo sapiens), sequence (Q9NPH5 whole entry, looked up): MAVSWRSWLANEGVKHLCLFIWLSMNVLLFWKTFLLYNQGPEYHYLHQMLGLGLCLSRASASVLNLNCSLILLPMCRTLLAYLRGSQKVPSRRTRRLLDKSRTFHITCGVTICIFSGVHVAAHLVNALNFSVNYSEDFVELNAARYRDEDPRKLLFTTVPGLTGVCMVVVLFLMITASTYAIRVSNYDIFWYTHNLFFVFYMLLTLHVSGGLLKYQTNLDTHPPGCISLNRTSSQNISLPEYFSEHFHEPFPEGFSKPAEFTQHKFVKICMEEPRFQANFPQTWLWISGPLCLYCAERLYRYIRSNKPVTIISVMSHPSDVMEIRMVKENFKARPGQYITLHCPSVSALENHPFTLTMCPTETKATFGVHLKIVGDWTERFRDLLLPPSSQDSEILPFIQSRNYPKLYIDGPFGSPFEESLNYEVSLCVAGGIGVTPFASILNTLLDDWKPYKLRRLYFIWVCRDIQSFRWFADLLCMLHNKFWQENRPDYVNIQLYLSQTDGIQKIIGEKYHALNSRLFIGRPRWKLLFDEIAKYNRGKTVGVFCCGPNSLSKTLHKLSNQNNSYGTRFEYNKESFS
NADPH oxidase 2 (Homo sapiens), sequence (P04839 whole entry, looked up): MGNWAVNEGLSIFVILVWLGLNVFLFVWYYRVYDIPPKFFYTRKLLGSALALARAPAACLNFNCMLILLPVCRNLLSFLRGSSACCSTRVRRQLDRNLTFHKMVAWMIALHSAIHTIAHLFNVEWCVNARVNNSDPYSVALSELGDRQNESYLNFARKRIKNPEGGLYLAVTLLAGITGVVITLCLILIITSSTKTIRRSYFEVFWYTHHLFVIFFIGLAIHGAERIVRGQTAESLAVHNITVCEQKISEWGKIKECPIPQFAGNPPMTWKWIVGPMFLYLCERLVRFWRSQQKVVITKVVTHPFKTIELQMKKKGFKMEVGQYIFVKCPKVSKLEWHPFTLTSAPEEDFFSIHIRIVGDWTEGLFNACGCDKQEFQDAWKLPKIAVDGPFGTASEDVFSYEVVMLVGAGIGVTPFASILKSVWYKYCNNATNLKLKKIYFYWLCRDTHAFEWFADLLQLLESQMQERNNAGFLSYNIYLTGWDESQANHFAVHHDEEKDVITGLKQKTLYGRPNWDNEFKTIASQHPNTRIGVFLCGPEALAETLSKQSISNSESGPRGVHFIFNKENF

For the molecule `CO[C@H]1O[C@H](CO)[C@@H](OC(=O)Nc2ccc3c(c2)OCO3)[C@@H]2OC(=O)[C@@H](Cc3ccccc3)C/C=C/C[C@H](Cc3ccccc3)C(=O)O[C@@H]12`, the composite z-score is 0.465 in [1]; 0.294 in [6]; 0.24 in [7]; -0.0548 with Torsin-1A (Homo sapiens) [8]; 0.266 in the assay with Torsin-1A (Homo sapiens) [9]; 1.32 in assay [10]. The composite z-score in [12] is 0.12. Moreover, the z-score in [2] was -2.26 (inactive); in assay [3], 0.293 (inactive); in [4], 0.951 (inactive); in assay [5] it was -0.601 (inactive); in assay [11] it was 0.239 (inactive); in assay [13] it was 2.93 (inactive). Besides, the z-score is 0.825 (inactive) in [14]; 0.0814 (inactive) in assay [15]; 1.09 (inactive) in assay [16]; 0.401 in assay [17]; -0.895 (inactive) in assay [18]; -0.162 (inactive) in assay [19]. Also, the z-score in assay [20] is -1.47.

In the case of `C#CCN([C@H](/C=C/C1CC1)[C@@H](O)Cc1ccccc1)[C@@H](Cc1ccccc1)C(=O)OC`, the composite z-score in assay [1] was -0.48; in [6], 0.483; in [7] it was 0.0013; with Torsin-1A (Homo sapiens) [8], 0.0515; with Torsin-1A (Homo sapiens) [9], -0.409; in [10], 1.08. Moreover, in assay [12], the composite z-score came to 0.0531. For the same molecule, the z-score was -2.91 (inactive) in assay [2]; -0.669 (inactive) in assay [3]; 3.21 (inactive) in assay [4]; -0.765 (inactive) in [5]; 1.3 (inactive) in [11]; 2.62 (inactive) in assay [13]. Besides, the z-score in assay [14] was 1.78 (inactive); in assay [15] it was -0.345 (inactive); in [16], 1.28 (inactive); in assay [17] it was 0.296; in assay [18], -0.293 (inactive); in assay [19] it was 0.396 (inactive). Further, the z-score in [20] was -2.6.

In the case of `C=C(/C(=C/C[C@@H](OC(C)=O)c1ccccc1OCCO)c1cc(C(=O)OC)ccc1OC)C(C)C`, the composite z-score is 0.332 in assay [1]; -0.576 in assay [6]; -0.024 in assay [7]; 0.212 with Torsin-1A (Homo sapiens) [8]; -0.461 with Torsin-1A (Homo sapiens) [9]; 1.02 in assay [10]. Moreover, in assay [12], the composite z-score is -0.0545. The z-score in assay [2] was -1.94 (inactive); in assay [3], 0.217 (inactive); in assay [4], 16.2 (active); in assay [5], -0.37 (inactive); in assay [11] it was 0.516 (inactive); in assay [13] it was 14.6 (active). For the same molecule, the z-score in assay [14] was 2.61 (inactive); in assay [15], 1.4 (inactive); in [16], 0.994 (inactive); in assay [17], 0.0105; in assay [18] it was 1.58 (inactive); in [19], -0.286 (inactive). Further, in assay [20], the z-score is -1.43.

Turning to `N#Cc1ccc(C(O)C2C=CC3C(=O)NC(=O)C3N2Nc2ccccn2)cc1` (stereo not given), the composite z-score is -0.0926 in assay [1]; 0.126 in assay [6]; -0.0427 in assay [7]; 0.166 with Torsin-1A (Homo sapiens) [8]; 0.241 with Torsin-1A (Homo sapiens) [9]; -0.301 in [10]. This molecule also registered a composite z-score in [12] of 0.0341. The z-score in assay [2] is -0.0103 (inactive); in assay [3] it was -1.11 (inactive); in [4], 0.243 (inactive); in assay [5], -0.345 (inactive); in [11], 0.261 (inactive); in assay [13] it was 0.104 (inactive). For the same molecule, the z-score in assay [14] was -0.88 (inactive); in assay [15], -0.138 (inactive); in [16], -1.01 (inactive); in assay [17] it was -0.0329; in assay [18], -1.73 (inactive); in [19], -2.92 (inactive). In addition, in assay [20], the z-score is -1.67.

`COc1ccc([Si](C)(C)[C@H]2[C@H](CCO)O[C@@]3(C(=O)N(Cc4ccccc4)c4ccc(N(C=O)c5ccccc5)cc43)[C@@H]2C)cc1`: the composite z-score in assay [1] is 0.078; in assay [6] it was 0.593; in assay [7], 0.122; with Torsin-1A (Homo sapiens) [8], -0.0549; with Torsin-1A (Homo sapiens) [9], 0.865; in assay [10] it was 1.52. Further, the composite z-score in [12] amounted to 0.0927. Also, the z-score in [2] was -6.74 (inactive); in assay [3], -0.862 (inactive); in assay [4], 2.08 (inactive); in assay [5], -0.993 (inactive); in assay [11], 0.352 (inactive); in assay [13], 5.68 (inactive). The z-score in assay [14] is 2.52 (inactive); in [15] it was 1.12 (inactive); in [16], 1.28 (inactive); in assay [17], 0.456; in assay [18] it was -0.98 (inactive); in assay [19] it was 0.184 (inactive). Besides, the z-score in assay [20] is 1.23.

As to `CC(=O)c1ccc(C(O)C2C=CC3C(=O)NC(=O)C3N2Nc2ccc(Cl)cc2Cl)cc1` (stereo not given), the composite z-score in assay [1] is 0; in [6], 0.147; in assay [7] it was 0.0565; in the assay with Torsin-1A (Homo sapiens) [8], 0.027; with Torsin-1A (Homo sapiens) [9], 0.0127; in assay [10], -0.257. This molecule yielded a composite z-score in [12] of 0.0267. For the same molecule, the z-score was 0.102 (inactive) in assay [2]; -0.806 (inactive) in [3]; 0.626 (inactive) in assay [4]; 0.412 (inactive) in [5]; -2.32 (inactive) in assay [11]; 2.38 (inactive) in assay [13]. In addition, the z-score is 0.738 (inactive) in assay [14]; 1.15 (inactive) in assay [15]; 1 (inactive) in assay [16]; -0.497 in assay [17]; -0.826 (inactive) in assay [18]; -5.81 (inactive) in [19]. Moreover, the z-score in [20] is -3.8.

In the case of `COc1ccc(NC(=O)O[C@H]2[C@H](OC(=O)Nc3ccc4c(c3)OCO4)[C@H](OC(=O)Nc3ccc4c(c3)OCO4)[C@@H](OC)O[C@@H]2CO)cc1`, the composite z-score is 0.0873 in assay [1]; -0.0821 in assay [6]; -0.0131 in assay [7]; 0.207 with Torsin-1A (Homo sapiens) [8]; 1.91 with Torsin-1A (Homo sapiens) [9]; 0.725 in [10]. The molecule also returned a composite z-score in [12] of 0.114. Also, the z-score is -2.42 (inactive) in assay [2]; 0.883 (inactive) in assay [3]; 0.456 (inactive) in assay [4]; -0.92 (inactive) in assay [5]; -0.723 (inactive) in assay [11]; 13.7 (active) in assay [13]. In addition, the z-score was 1.26 (inactive) in assay [14]; 0.99 (inactive) in assay [15]; 0.597 (inactive) in assay [16]; -0.0897 in [17]; -1.54 (inactive) in assay [18]; -0.399 (inactive) in assay [19]. The z-score in [20] was -1.64.

On to `COC(=O)[C@@]1(Cc2ccc(F)cc2)[C@H]2c3cc(C(=O)N(C)C)n(CCO)c3C[C@H]2CN1C(=O)c1ccccc1`, for which the composite z-score is -0.0929 in assay [1]; -0.208 in assay [6]; 0.0464 in [7]; 0.149 with Torsin-1A (Homo sapiens) [8]; 0.297 in the assay with Torsin-1A (Homo sapiens) [9]; -0.653 in assay [10]. In [12], this molecule came in with a composite z-score of 0.0774. Further, the z-score is -0.494 (inactive) in [2]; -0.0693 (inactive) in assay [3]; 0.773 (inactive) in [4]; 0.0355 (inactive) in [5]; -0.285 (inactive) in [11]; 0.0154 (inactive) in assay [13]. Moreover, the z-score in assay [14] was -0.687 (inactive); in assay [15], -1.25 (inactive); in assay [16], -1.27 (inactive); in [17] it was 1.8; in assay [18], 0.254 (inactive); in assay [19] it was 1.68 (inactive). Moreover, in assay [20], the z-score was -2.18.
